Screening data from PubChem BioAssay.
PP1 counter = PP1-alpha (human) inhibition in PP5 counter-screen; P62136; purified PP1alpha, OMFP fluorescence; inhibition, % at 6.7 µM; 0.9% of 320,000 active; AID 2235;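 active = inhibition above the mean inhibition of all tested compounds plus 3 SD, computed separately for each screening campaign, cut at about 15% in these data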
Target sequence (P62136 whole entry, looked up): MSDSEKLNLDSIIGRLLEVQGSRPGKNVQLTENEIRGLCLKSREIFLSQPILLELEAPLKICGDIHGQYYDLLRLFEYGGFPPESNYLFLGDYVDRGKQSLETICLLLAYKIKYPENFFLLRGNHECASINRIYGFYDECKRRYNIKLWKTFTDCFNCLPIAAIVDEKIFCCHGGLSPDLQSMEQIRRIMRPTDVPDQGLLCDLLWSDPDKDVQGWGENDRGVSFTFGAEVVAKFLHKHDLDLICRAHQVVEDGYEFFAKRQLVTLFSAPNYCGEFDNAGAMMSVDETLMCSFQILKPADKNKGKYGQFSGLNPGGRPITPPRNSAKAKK
EBNA-1 inhibitor = blocks EBNA-1 binding to DNA; EBNA-1 DNA binding, fluorescence polarization; inhibition, % at 14.8 µM; 0.34% of 300,000 active; in the data active = inhibition above about 28%
bovine MsrA act = activators of bovine methionine sulfoxide reductase A; AID 602163; 0.3% of 360,000 active; purified bovine MsrA, absorbance read-out; activation, % at 10.6 µM; in the data active = activation above about 7.5%
MsrA inhibitor = bovine MsrA inhibition; purified bovine MsrA, absorbance read-out; inhibition, % at 15.5 µM; 0.75% of 360,000 active
PP5 primary = inhibitors of human protein phosphatase 5 (PP5); purified PP5c, OMFP substrate fluorescence; inhibition, % at 6.7 µM; 0.18% of 320,000 active;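 active = inhibition above the campaign's mean inhibition across all tested compounds plus 3 SD, cut at about 9.5% in these data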
ZTA DNA inh = counter-screen for EBNA-1 inhibitors: inhibitors of Epstein-Barr virus ZTA; ZTA-DNA binding, fluorescence polarization; inhibition, % at 11 µM; 0.15% of 320,000 active; in the data active = inhibition above about 33%
Target sequence (P03206 whole entry, looked up): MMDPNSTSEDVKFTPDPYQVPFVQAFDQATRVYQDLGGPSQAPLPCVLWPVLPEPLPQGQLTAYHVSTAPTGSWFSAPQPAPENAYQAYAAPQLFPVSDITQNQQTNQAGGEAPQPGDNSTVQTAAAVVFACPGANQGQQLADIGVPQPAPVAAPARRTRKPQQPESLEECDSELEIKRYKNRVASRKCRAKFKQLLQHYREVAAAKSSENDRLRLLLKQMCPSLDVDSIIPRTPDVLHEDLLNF
MsrA inh confirm = bovine MsrA inhibition, confirmed. shares compounds with MsrA inhibitor. purified bovine MsrA, absorbance read-out. inhibition, % at 15.5 µM. 41% of 2,300 active. AID 651822;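 note: coupled to thioredoxin reductase with NADPH and selenocystamine and DMSO as substrate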
Of the large screens only hits and unclear results are named; the others gave an inactive call (follow-up assays come after a bar, where shown). Sampled rows, rich in hits. Any-hit rate of the full collection: about 2.3%. Cut-off read from the data, not from the text of the source, unless noted: active = inhibition above about 4.5%; inactive = the rest.

O=C(NCCN1CCCCC1)c1ccc(=O)oc1	MsrA inhibitor 5.1 | MsrA inh confirm inactive
CC(=O)c1ccc(N2CCN(S(=O)(=O)c3cccc4nsnc34)CC2)cc1	MsrA inhibitor 4.7 | MsrA inh confirm inactive
C#CCN1C(=O)C(O)(CC(=O)/C=C/C=C/c2ccccc2)c2ccccc21 (configuration not stated)	none
CCC(C)NC(=O)CSc1nc(-c2cccs2)cc(C(F)(F)F)n1 (configuration not stated)	MsrA inhibitor 6.2 | MsrA inh confirm inactive
O=C(N/N=C/c1cc([N+](=O)[O-])ccc1O)C12CC3CC(CC(C3)C1)C2	none
C(=N\Nc1nc2ccccc2[nH]1)/c1ccncc1	MsrA inhibitor 5.0 | MsrA inh confirm inactive
CN(C)/C=N/c1nc2ncc(-c3ccc(Cl)cc3)c(/N=C/N(C)C)n2n1	MsrA inhibitor 5.2 | MsrA inh confirm inactive
COc1ccc(-n2c(SCC(=O)Nc3nccs3)nc3sc4c(c3c2=O)CCN(C)C4)cc1	none
COCCCNc1nc2nonc2nc1N1CCN2CCCC2C1 (configuration not stated)	MsrA inhibitor 4.8 | MsrA inh confirm inactive
CCOc1cc(/C=N/NC(=O)COc2ccccc2C)ccc1OC(=O)c1cccs1	none
COc1ccc(C(=O)Nc2ccc(Cl)c(S(=O)(=O)Nc3ccccc3OC)c2)cc1	none
COC(=O)CCC(=O)Nc1cccc([N+](=O)[O-])c1	none
O=c1c2ccccc2sn1-c1ccc(Cl)cc1	none (no result: PP1 counter, EBNA-1 inhibitor, PP5 primary, ZTA DNA inh)
COC(=O)Cn1c2ccccc2c2nc3ccccc3nc21	MsrA inhibitor 6.7 (no result: PP1 counter, EBNA-1 inhibitor, PP5 primary, ZTA DNA inh) | MsrA inh confirm 5.3
CCN1CCCC1CNC(=O)c1ccccc1Cl (configuration not stated)	none
Nc1c2ccccc2nc2ccccc12	none
O=c1c2cc(F)ccc2sn1-c1ccccc1Cl	none (no result: PP1 counter, EBNA-1 inhibitor, PP5 primary, ZTA DNA inh)
O=C(N/N=C/c1ccc(N2CCOCC2)cc1)c1ccncc1	MsrA inhibitor 5.0 (no result: EBNA-1 inhibitor) | MsrA inh confirm 5.0
Cc1cccnc1NC(=O)CNC(=O)c1sc2ccccc2c1Cl	none (no result: EBNA-1 inhibitor)
CCC(C)Oc1ccc(/C=C/c2[nH]c(=O)[nH]c(=O)c2[N+](=O)[O-])cc1OC (configuration not stated)	MsrA inhibitor 7.6 | MsrA inh confirm 4.6
CCOC(=O)/C(C#N)=C/Nc1ccccc1OC(F)(F)F	MsrA inhibitor 11 | MsrA inh confirm 7.1
COc1ccc(-n2c(C(C)(C)C)csc2=Nc2c(C)n(C)n(-c3ccccc3)c2=O)cc1	none
O=C(O)c1cccc(NC(=S)NC(NC(=O)c2cccc([N+](=O)[O-])c2)C(Cl)(Cl)Cl)c1 (configuration not stated)	none
COc1ccc(CN(C)CC(=O)NC2CCCc3ccccc32)cc1OC (configuration not stated)	none
NC(=O)Cc1nc(-c2ccc([N+](=O)[O-])cc2)cs1	MsrA inhibitor 5.0 | MsrA inh confirm inactive
CCCCCNc1nc(NCCCO)c(C#N)c2c1CN(C)CC2	MsrA inhibitor 5.0 | MsrA inh confirm inactive
c1ccc(-c2nc(N3CCOCC3)c3ccccc3n2)nc1	none
COc1ccc(C=CC(C)=NNC(=O)c2ccncc2)cc1	MsrA inhibitor 5.3 (no result: PP1 counter, EBNA-1 inhibitor, PP5 primary, ZTA DNA inh) | MsrA inh confirm 6.0
Cc1ccc2c(c1)C(O)(CC(=O)/C=C/C=C/c1ccccc1)C(=O)N2 (configuration not stated)	MsrA inhibitor 6.3 | MsrA inh confirm inactive
CCc1noc(C)c1C(=O)Nc1nc(-c2cc(C)ccc2C)c(C)s1	MsrA inhibitor 18 | MsrA inh confirm 21
O=C(Nc1nc2ccccc2s1)c1cc(-c2ccco2)nc2ccccc12	none
C[C@H](CO)N1C[C@H](C)[C@@H](CN(C)S(=O)(=O)c2ccc3c(c2)OCCCO3)OCc2cnnn2CCCC1=O	none (no result: PP1 counter, EBNA-1 inhibitor, PP5 primary, ZTA DNA inh)
COc1cccc(-n2c(=O)c3ccccc3n3c(=S)[nH]nc23)c1	none
O=C(NN=Cc1ccccc1OC(F)F)c1ccc(NS(=O)(=O)c2cccs2)cc1	none (no result: PP1 counter, EBNA-1 inhibitor, PP5 primary, ZTA DNA inh)
CC(=O)Nc1ccc2[nH]c3ccccc3c2c1	none
O=C(N/N=C/C=C/c1ccc2c(c1)OCO2)C(O)c1ccccc1 (configuration not stated)	MsrA inhibitor 6.7 | MsrA inh confirm 4.8
COCCCNc1nc2nonc2nc1N1CCN(C2CCCC2)CC1	none
O=C(N/N=C/c1ccc(N2CCOCC2)cc1)c1ccc(NS(=O)(=O)c2cccs2)cc1	MsrA inhibitor 6.8 | MsrA inh confirm 6.4
O=C(N/N=C/c1cccn1-c1ccc(O)cc1)c1cccc2ccccc12	MsrA inhibitor 5.2 | MsrA inh confirm inactive
Cc1cc(C)nc(NC2=NCC(=O)N2c2ccc3c(c2)OCCO3)n1	MsrA inhibitor 8.6 | MsrA inh confirm 6.1
COc1ccc2c(c1OC)C(=O)OC2CC(=O)c1ccc(N(C)C)cc1 (configuration not stated)	MsrA inhibitor 4.7 | MsrA inh confirm 4.6
CC1CCCN(C(=O)Cn2nnc(-c3ccccc3F)n2)C1 (configuration not stated)	none
CCOc1ccc(/C=C(\C)C(=O)c2c(C)cc(C)[nH]c2=O)cc1	MsrA inhibitor 6.2 | MsrA inh confirm inactive
COc1ccc(-c2nn(CCC(=O)O)cc2/C=C2\SC(N)=NC2=O)cc1OC	MsrA inhibitor 5.6 | MsrA inh confirm inactive
CCCCCCCCN1C(=O)[C@H](CC(=O)N2CCN(C(=O)C3CC3)CC2)C[C@@]2(C(=O)OC)CCCCC=C12	none (no result: PP1 counter, EBNA-1 inhibitor, PP5 primary, ZTA DNA inh)
O=C(N/N=C\C=C\c1ccc2c(c1)OCO2)c1ccc(F)cc1	MsrA inhibitor 6.4 | MsrA inh confirm 4.9
N#Cc1c2ccccc2nc2ccccc12	MsrA inhibitor 7.0 | MsrA inh confirm 5.0
CC(C)(C)c1ccc(C(=O)NNC(=O)c2cccc(Br)c2)cc1	none
CC(=O)c1ccc(NC(=O)/C(=C\c2cccs2)NC(=O)c2ccco2)cc1	MsrA inhibitor 5.0 | MsrA inh confirm 4.7
COc1ccc(C(=O)NCc2ccc3c(c2)OCO3)cc1	none
CN(C)CCNC(=O)c1cccc(-c2cnc3c(NC=O)cc(-c4ccc(F)cc4)cn23)c1	none (no result: PP1 counter, EBNA-1 inhibitor, PP5 primary, ZTA DNA inh)
CCN(CC)C(=O)c1ccc2nc3ccccc3nc2c1	MsrA inhibitor 5.6 | MsrA inh confirm inactive
Cc1cc(C)nc(N/N=C/c2ccc(N3CCOCC3)cc2)n1	MsrA inhibitor 6.6 | MsrA inh confirm 6.1
CN(C)N=Nc1nc2c(c(=O)n(C)c(=O)n2C)n1C	MsrA inhibitor 5.8 | MsrA inh confirm inactive
Cc1nc2c(=O)n(C)c(=O)n(C)c2nc1Cl	MsrA inhibitor 4.7 | MsrA inh confirm inactive
Cc1cc2n(c(=O)c1C#N)CCCN2c1cccc(Cl)c1	MsrA inhibitor 6.9 | MsrA inh confirm 5.5
Cc1cccc(-c2nc3c(c(SCC(=O)N4CCCC4)n2)COC(C)(C)C3)c1	none
O=C(Nc1ccnn1C1CCN(Cc2cccc(F)c2F)CC1)C1CCCC1	none
O=C(N/N=C/c1sc(N2CCOCC2)nc1-c1ccccc1)c1cccc(S(=O)(=O)N2CCOCC2)c1	none
CC(=O)Nc1ccc(NC(=O)C(C)Oc2ccc(Cl)cc2Cl)cc1 (configuration not stated)	none
Cc1cc(NS(=O)(=O)c2ccc(NC(=O)c3cnc4scc(C)n4c3=O)cc2)nc(C)n1	MsrA inhibitor 6.8 | MsrA inh confirm inactive
